Reference: PubChem BioAssay (NCI)
About 79,000 compounds went through this panel and 15% of them were active in at least one assay; those are over-represented in the sample as a whole. A number with no mark means an inactive call. Active and inactive are the calls of the source. No stated cut-off is given here; in the data, active means growth inhibition above about 70%; inactive means the rest.

Experiments:
[1] = NCI Yeast Anticancer Drug Screen. Data for the rad50 strain (AID 155);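 further: 0% = growth of vehicle-only cultures of the same strain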; settings: S. cerevisiae rad50 strain growth inhibition; at 50.0 µM; stronger effect = higher value
In short: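 A DNA repair-deficient yeast mutant serves as the test organism; compound-induced growth inhibition is calculated against vehicle-treated cells.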

[2] = NCI Yeast Anticancer Drug Screen. Data for the mec2-1 strain (AID 157); settings: S. cerevisiae mec2-1 strain, at 50.0 µM, stronger effect = higher value
In short: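 Test agents were screened against the mec2-1 yeast strain, with defined DNA repair or cell cycle alteration. Growth was scored as inhibition against vehicle-only controls.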

[3] = NCI Yeast Anticancer Drug Screen. Data for the sgs1 mgt1 strain (AID 161);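 further: 0% = growth of cultures given vehicle only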; settings: S. cerevisiae sgs1 mgt1 strain, at 50.0 µM, stronger effect = higher value
In short: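 Genetically altered yeast, compound exposure, growth inhibition relative to vehicle.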

[4] = NCI Yeast Anticancer Drug Screen. Data for the cln2 rad14 strain (AID 165);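 further: 0% = growth equal to vehicle treated cultures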; settings: S. cerevisiae cln2 rad14 strain, at 50.0 µM, stronger effect = higher value
In short: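 Growth of compound-exposed yeast (cln2 rad14 genotype) measured and expressed as inhibition relative to vehicle.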

[5] = NCI Yeast Anticancer Drug Screen. Data for the bub3 strain (AID 167); settings: S. cerevisiae bub3 mutant strain, at 50.0 µM, stronger effect = higher value
In short: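 Inhibition values come from growth of compound-treated mutant yeast normalised to vehicle-treated controls.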

[6] = NCI Yeast Anticancer Drug Screen. Data for the mlh1 rad18 strain (AID 175); settings: S. cerevisiae mlh1 rad18 strain growth inhibition; at 50.0 µM; stronger effect = higher value
In short: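 In this whole-cell yeast screen, a strain with altered DNA damage repair is challenged with compound, and its growth is measured against matched vehicle-treated controls.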

SMILES	growth inhibition [1]	growth inhibition [2]	growth inhibition [3]	growth inhibition [4]	growth inhibition [5]	growth inhibition [6]
O=C1CN(/N=C/c2ccc(-c3ccc(Cl)c(Cl)c3)o2)C(=O)N1	28.9%	14.4%	29.1%	3.2%	10%	5.5%
COc1cc(N)c(OC)nn1	-1.1%	9.4%	3.15%	-14.8%	11.3%	-10.4%
CCOC(=O)NC(CCl)NC(=O)OCC	-11.7%	-5.6%	-2.05%	-77%	6.4%	-35.5%
OCC#C[C@@H]1CC[C@H]1C#CCO	7.3%	-3.3%	6.3%	2.3%	2.6%	-6%
O=S1OC(c2ccccc2)C(c2ccccc2)O1 (centres undefined)	-2.1%	-10.5%	-4.55%	11.8%	-1.45%	-7.7%
Nc1ccc(Cl)cc1Cl	-28.3%	-7.1%	-33.5%	-34%	-0.1%	-21.3%
CSC(SC)[P+](c1ccccc1)(c1ccccc1)c1ccccc1	94.1% (active)	93.9% (active)	90.7% (active)	93.5% (active)	91.2% (active)	93.5% (active)
Oc1ccc(-c2ccc(Br)cc2)cc1	-25.1%	-6%	-14.4%	-2%	-31.8%	-14.8%
CC(C)(C#CCOC(=O)c1ccc([N+](=O)[O-])cc1)OC(=O)c1ccc([N+](=O)[O-])cc1	9.25%	-3.7%	18.5%	32.1%	1.5%	5.35%
Nc1cc(Cl)ccc1N1C(=O)C=CC1=O	-26.6%	-14.8%	1.25%	-6.25%	-9.1%	18.6%
COC(=O)C(=O)C(C)C(=O)C(C)c1nc(NC(=O)Nc2ccc(Cl)cc2)n[nH]1 (centres undefined)	1.65%	-3.7%	3%	-32%	13.4%	7.1%
Cc1ccc(Nc2ncnc3c2cnn3-c2ccccc2)cc1	9.7%	12.2%	43.5%	-24.1%	-2.35%	8.05%
Cc1ccccc1C1OC(=O)c2ccccc21 (centres undefined)	17.7%	-8.85%	4.45%	4.2%	15.2%	27.6%
CC(=O)C1=C2CCC3C(CCC4CC(O)CCC43C)C2CC1 (centres undefined)	-3.95%	-3.35%	10.9%	-9.45%	-8%	11.2%
COc1ccc(OC)c(NC(=O)Nc2cccc(C(C)=O)c2)c1	-12.2%	33.9%	33%	-55.4%	35.2%	22.6%
Cc1c(CCCl)c(=O)n2c([nH]c3ccccc32)c1C#N	56.5%	-56.5%	18.6%	5.2%	-52.1%	62%
N#Cc1cccc(N2C(=O)C3C4C=CC(C3C2=O)C2C(=O)N(c3cccc(C#N)c3)C(=O)C42)c1 (centres undefined)	-8.5%	-0.65%	-6.25%	26.6%	-0.35%	-18.4%
Cc1ccc(NC(=S)Nc2cccc(C(F)(F)F)c2)cc1C	-11.9%	-4.45%	-5.75%	4.85%	-7.3%	20.6%
O=c1c(O)c(-c2cc(O)c(O)c(O)c2)oc2cc(O)ccc12	-35.5%	-36.8%	-24.3%	-8.8%	-32.8%	-29.8%
